# Measured values: PubChem BioAssay AID1159580 (chemical genetic matrix, 2015)
# The whole screen tested about 5,500 compounds, of which about 2,000 (36%) were called active. Inconclusive results (about 18%) are left out. Some of the results follow. Unmarked numbers belong to inactive results. No stated cut-off is given here; in the data, active means normalized growth mostly below about 0.91 (no sharp cut-off); inconclusive means no clear call, values can overlap the other calls; inactive means mostly above about 0.92.
# Experiment: chemical genetic growth profiling, strain panel (AID 1159580);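 further: tested at 20 µM; growth read once vehicle control cultures reached saturation at 30 °C; 1 = growth at the plate median or of vehicle wells; lower values mean less growth of the strain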
# Settings: S. cerevisiae deletion strains, growth OD
# [1] = locus YAL013W, strain DEP1, active compounds read low
# [2] = locus YAL040C, strain CLN3, active compounds read low
# [3] = locus YCL061C, strain MRC1 (second series), active compounds read low
# [4] = locus YDR363W, strain ESC2, active compounds read low
# [5] = locus YER002W, strain NOP16, active compounds read low
# [6] = locus YGR078C, strain PAC10, active compounds read low
# [7] = locus YMR307W, strain GAS1, active compounds read low
# [8] = locus YNL175C, strain NOP13, active compounds read low
# [9] = locus YNL197C, strain WHI3, active compounds read low
# [10] = locus YNL224C, strain SQS1, active compounds read low
# [11] = locus YOR083W, strain WHI5 (second series), active compounds read low
# [12] = locus YPL055C, strain LGE1, active compounds read low
# [13] = locus YPL241C, strain CIN2, active compounds read low
compound,measurement,setting,value
CCCCCCCCCCCCC/C=C/[C@@H](O)[C@@H](N)CO,normalized growth,[1],0.877 (active)
same,normalized growth,[2],0.984
same,normalized growth,[3],0.925 (active)
same,normalized growth,"locus YDR150W, strain NUM1, active compounds read low",0.848 (active)
same,normalized growth,[4],0.929
same,normalized growth,[5],1.02
same,normalized growth,[6],1.01
same,normalized growth,"locus YGR229C, strain SMI1, active compounds read low",0.172 (active)
same,normalized growth,"locus YJR075W, strain HOC1, active compounds read low",0.644 (active)
same,normalized growth,[7],1.02
same,normalized growth,"locus YNL153C, strain GIM3, active compounds read low",0.844
same,normalized growth,[8],1.19 [resistant] (active)
same,normalized growth,[9],1.1
same,normalized growth,[10],1.06
same,normalized growth,[11],1.11
same,normalized growth,[12],0.757 (active)
same,normalized growth,[13],0.926 (active)
CCCCCCCCCCCCCCC[C@H](O)[C@H](N)CO,normalized growth,[1],0.976
same,normalized growth,[2],1.05
same,normalized growth,[3],0.987
same,normalized growth,[4],0.99
same,normalized growth,[5],1.03
same,normalized growth,[6],1.01
same,normalized growth,[7],1.01
same,normalized growth,"locus YNL128W, strain TEP1, active compounds read low",0.222 (active)
same,normalized growth,[8],0.643 (active)
same,normalized growth,[9],1.12 [resistant] (active)
same,normalized growth,[10],0.928
same,normalized growth,[11],0.811 (active)
same,normalized growth,[12],1.02
same,normalized growth,[13],0.998
C[C@@H](N)CO,normalized growth,"locus YAL021C, strain ccr4, active compounds read low",0.998
same,normalized growth,"locus YAL026C, strain drs2, active compounds read low",0.992
same,normalized growth,"locus YAL030W, strain snc1, active compounds read low",0.985
same,normalized growth,"locus YBL061C, strain skt5, active compounds read low",0.994
same,normalized growth,"locus YBR009C, strain hhf1, active compounds read low",1.01
same,normalized growth,"locus YBR023C, strain chs3, active compounds read low",0.987
same,normalized growth,"locus YBR171W, strain sec66, active compounds read low",0.967
same,normalized growth,"locus YBR231C, strain swc5, active compounds read low",0.991
same,normalized growth,"locus YBR279W, strain paf1, active compounds read low",0.987
same,normalized growth,"locus YCL011C, strain gbp2, active compounds read low",0.997
same,normalized growth,"locus YCL016C, strain dcc1, active compounds read low",0.991
same,normalized growth,"locus YCL069W, strain vba3, active compounds read low",0.988
same,normalized growth,"locus YCR088W, strain abp1, active compounds read low",0.993
same,normalized growth,"locus YDL005C, strain med2, active compounds read low",0.961
same,normalized growth,"locus YDL040C, strain nat1, active compounds read low",0.976
same,normalized growth,"locus YDR001C, strain nth1, active compounds read low",0.983
same,normalized growth,"locus YDR069C, strain doa4, active compounds read low",0.967
same,normalized growth,"locus YDR137W, strain rgp1, active compounds read low",0.979
same,normalized growth,"locus YDR159W, strain sac3, active compounds read low",0.972
same,normalized growth,"locus YDR195W, strain ref2",0.954
same,normalized growth,"locus YDR297W, strain sur2, active compounds read low",1
same,normalized growth,"locus YDR334W, strain swr1, active compounds read low",0.989
same,normalized growth,"locus YDR335W, strain msn5, active compounds read low",0.995
same,normalized growth,"locus YDR392W, strain spt3, active compounds read low",0.979
same,normalized growth,"locus YEL003W, strain gim4, active compounds read low",0.997
same,normalized growth,"locus YEL037C, strain rad23, active compounds read low",1
same,normalized growth,"locus YEL061C, strain CIN8 (second series), active compounds read low",1.01
same,normalized growth,"locus YER015W, strain faa2, active compounds read low",0.989
same,normalized growth,"locus YER016W, strain bim1, active compounds read low",0.996
same,normalized growth,"locus YER111C, strain swi4, active compounds read low",0.973
same,normalized growth,"locus YER155C, strain BEM2 (second series), active compounds read low",0.984
same,normalized growth,"locus YFR010W, strain ubp6, active compounds read low",1
same,normalized growth,"locus YGL167C, strain pmr1, active compounds read low",0.984
same,normalized growth,"locus YGL173C, strain kem1, active compounds read low",1
same,normalized growth,"locus YGL227W, strain vid30, active compounds read low",0.973
same,normalized growth,"locus YGL240W, strain doc1, active compounds read low",1.01
same,normalized growth,"locus YGL253W, strain hxk2, active compounds read low",0.989
same,normalized growth,"locus YHR013C, strain ard1, active compounds read low",1
same,normalized growth,"locus YHR027C, strain rpn1, active compounds read low",0.995
same,normalized growth,"locus YHR030C, strain SLT2, active compounds read low",0.984
same,normalized growth,"locus YHR079C, strain IRE1, active compounds read low",0.974
same,normalized growth,"locus YHR142W, strain chs7, active compounds read low",0.98
same,normalized growth,"locus YJL092W, strain hpr5, active compounds read low",0.996
same,normalized growth,"locus YJL095W, strain BCK1 (second series), active compounds read low",0.996
same,normalized growth,"locus YJL095W, strain BCK1, active compounds read low",0.975
same,normalized growth,"locus YJL115W, strain asf1, active compounds read low",1
same,normalized growth,"locus YJL129C, strain trk1, active compounds read low",0.989
same,normalized growth,"locus YJL154C, strain vps35, active compounds read low",0.996
same,normalized growth,"locus YJL164C, strain tpk1, active compounds read low",1.01
same,normalized growth,"locus YJL166W, strain qcr8, active compounds read low",1
same,normalized growth,"locus YJL187C, strain SWE1, active compounds read low",0.988
same,normalized growth,"locus YJR066W, strain TOR1, active compounds read low",0.914
same,normalized growth,"locus YKL160W, strain elf1, active compounds read low",0.968
same,normalized growth,"locus YKR026C, strain gcn3, active compounds read low",0.995
same,normalized growth,"locus YKR091W, strain srl3, active compounds read low",0.977
same,normalized growth,"locus YLL001W, strain dnm1, active compounds read low",0.986
same,normalized growth,"locus YLL026W, active compounds read low",0.994
same,normalized growth,"locus YLL041C, strain sdh2, active compounds read low",0.997
same,normalized growth,"locus YLR027C, strain aat2, active compounds read low",0.999
same,normalized growth,"locus YLR113W, strain HOG1, active compounds read low",1.02
same,normalized growth,"locus YLR221C, strain rsa3, active compounds read low",1.01
same,normalized growth,"locus YLR258W, strain gsy2, active compounds read low",0.995
same,normalized growth,"locus YLR262C, strain YPT6 (second series), active compounds read low",0.973
same,normalized growth,"locus YLR320W, strain mms22, active compounds read low",1.01
same,normalized growth,"locus YLR342W, strain FKS1, active compounds read low",0.987
same,normalized growth,"locus YLR357W, strain rsc2, active compounds read low",0.954
same,normalized growth,"locus YLR370C, strain arc18, active compounds read low",0.996
same,normalized growth,"locus YLR384C, strain iki3, active compounds read low",1.01
same,normalized growth,"locus YML120C, strain ndi1, active compounds read low",0.983
same,normalized growth,"locus YMR058W, strain fet3, active compounds read low",1.02
same,normalized growth,"locus YMR125W, strain sto1, active compounds read low",0.947
same,normalized growth,"locus YMR129W, active compounds read low",0.994
same,normalized growth,"locus YMR205C, strain PFK2, active compounds read low",1.01
same,normalized growth,"locus YMR231W, strain pep5, active compounds read low",0.984
same,normalized growth,"locus YNL071W, strain lat1, active compounds read low",1.01
same,normalized growth,"locus YNL183C, strain NPR1, active compounds read low",0.901
same,normalized growth,"locus YNL209W, strain ssb2, active compounds read low",0.974
same,normalized growth,"locus YNL248C, strain rpa49, active compounds read low",0.942
same,normalized growth,"locus YNL322C, strain KRE1 (second series), active compounds read low",0.973
same,normalized growth,"locus YNR049C, strain mso1, active compounds read low",0.981
same,normalized growth,"locus YOR001W, strain rrp6, active compounds read low",1.01
same,normalized growth,"locus YOR070C, strain gyp1, active compounds read low",0.986
same,normalized growth,"locus YOR080W, strain dia2, active compounds read low",0.969
same,normalized growth,"locus YOR083W, strain WHI5, active compounds read low",0.94
same,normalized growth,"locus YOR106W, strain vam3, active compounds read low",0.964
same,normalized growth,"locus YOR231W, strain MKK1, active compounds read low",0.974
same,normalized growth,"locus YOR265W, strain rbl2, active compounds read low",0.992
same,normalized growth,"locus YOR270C, strain vph1, active compounds read low",0.976
same,normalized growth,"locus YOR290C, strain snf2, active compounds read low",0.984
same,normalized growth,"locus YPL051W, strain arl3, active compounds read low",0.99
same,normalized growth,"locus YPL078C, strain atp4, active compounds read low",0.976
same,normalized growth,"locus YPL106C, strain sse1, active compounds read low",0.973
same,normalized growth,"locus YPL240C, strain hsp82, active compounds read low",0.995
same,normalized growth,"locus YPL256C, strain CLN2, active compounds read low",0.988
